Molecules are shown by their SMILES. About 1,300 (0.36%) of roughly 360,000 compounds were called active. Only a selection was taken, and actives are over-represented in it overall. Values without a mark were called inactive.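 How the source made its calls: active means inhibition above the mean of all tested compounds plus 3 SD (cut at about 70% in these data); inactive means the rest.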

The test deals with Photoreceptor-specific nuclear receptor (Homo sapiens) (UniProt Q9Y5X4). Briefly: NR2E3 agonists in two-hybrid cells, primary screen, cell-based, luminescence, CHO-S, Gal4-NCOR/VP16-NR2E3 (AID 602229).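 Further: 0% = DMSO with NR2E3 transfected cells and 100% = cells lacking NR2E3 construct; higher means lower luciferase signal from less NR2E3 corepressor binding.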 The following applies: luciferase, at 3.98 µM, stronger effect = higher value.
Photoreceptor-specific nuclear receptor (Homo sapiens), sequence (Q9Y5X4 whole entry, looked up, the tested form may be a part): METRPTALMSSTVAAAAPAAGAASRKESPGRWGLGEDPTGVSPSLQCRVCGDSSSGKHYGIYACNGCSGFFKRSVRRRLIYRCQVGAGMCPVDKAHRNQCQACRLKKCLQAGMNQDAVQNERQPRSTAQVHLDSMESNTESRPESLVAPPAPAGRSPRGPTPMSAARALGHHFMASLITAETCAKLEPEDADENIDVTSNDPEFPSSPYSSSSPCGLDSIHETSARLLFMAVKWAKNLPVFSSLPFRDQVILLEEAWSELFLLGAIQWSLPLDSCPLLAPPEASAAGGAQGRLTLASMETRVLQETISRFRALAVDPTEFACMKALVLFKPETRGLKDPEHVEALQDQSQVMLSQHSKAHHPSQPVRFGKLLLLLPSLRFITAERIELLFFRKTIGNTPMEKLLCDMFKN
In the case of `FC(F)(F)c1nnc2c3ccccc3c(Cl)nn12`, the inhibition of corepressor binding is -2.37%. As to `CCCCCCCCn1c2c(c(=N)c3c1CCC3)CCCC2`, the inhibition of corepressor binding was 92% (active).

`COc1cccc(CNC(C)C(=O)Nc2ccc(S(=O)(=O)N3CCCC3)cc2)c1` (stereo unspecified): the inhibition of corepressor binding is 3.95%.

As for `COC(=O)C1C(=O)c2c([nH]c(C(=O)OCCSC)c2C)CC1C` (stereo unspecified), the inhibition of corepressor binding was -86.8%.

Regarding `CCOC(=O)N1CCN(C(=O)C2CCN(c3ncnc4c3sc3cccc(F)c34)CC2)CC1`, the inhibition of corepressor binding is 78.5% (active). Next, `O=C(CCNC(=O)c1ccc(Cl)cc1)NC1CCCc2ccccc21` (stereo unspecified): -14.3%; `Cn1nccc1C(=O)NC1CCCc2c1cnn2-c1ccc(F)cc1F` (stereo unspecified): 107% (active). Regarding `CCC1CCCCN1C(=O)CSc1nc(C)cc(C)n1` (stereo unspecified), the inhibition of corepressor binding was 7.45%. With `CC(C)c1ccc(S(=O)(=O)N2CCN(C(C)C(=O)NC3CCCC3)CC2)cc1` (stereo unspecified), the inhibition of corepressor binding was -5.61%. Next, `Cc1ccc(S(=O)(=O)Nc2ccc3ncccc3c2)cc1`: 74.2% (active); `CC(C)N(Cc1nnc(-c2ccc(Cl)cc2)o1)C(=O)C1=COCCO1`: -16.3%; `Cc1ccc(NC(=O)c2sccc2C)cc1[N+](=O)[O-]`: -86.2%. With `COc1ccc(NS(=O)(=O)c2ccc(Oc3c(C#N)cccc3C#N)cc2)cc1` the figure was 86.5% (active); with `CC[C@]1(c2ccccc2OC)C(=O)N(C(=O)OC)N1C(=O)OC`, 14.9%. Next, `CC1CC1C(=O)OCC(=O)c1c(N)n(C)c(=O)n(C)c1=O` (stereo unspecified): 4.9%. As for `CCCCC[C@@H]1C=C(C(=O)OCC)[C@H](c2ccccc2)N1S(=O)(=O)c1ccc(C)cc1`, the inhibition of corepressor binding was 16.2%. Next, `CCN1C(=O)/C(=C\N2CCOCC2)SC1=S`: -3.91%; `CCCCN1C[C@H](c2ccc(Br)cc2)[C@@H](CC(=O)Nc2ccc(Br)cc2)C1=O`: -20.7%; `O=S(=O)(Nc1ccc(Oc2ncccn2)c(Cl)c1)c1ccc(F)cc1`: -0.77%. With `COc1cnc(-c2ccccn2)nc1Oc1ccc(C(C)(C)C)cc1` the figure was 103% (active); with `O=S(=O)(Nc1ccccc1N1CCOCC1)c1ccc(Cl)s1`, -7.37%; with `CC1=C(C(=O)NC2CC(C)(C)Cc3c2cnn3-c2ccc(C)cc2)OCCO1` (stereo unspecified), -12.3%. On to `COc1ccc(CC(=O)Nc2nc(-c3ccc(F)c(F)c3)cs2)cc1OC`, for which the inhibition of corepressor binding was 103% (active). Next, `Cc1cc(C(=O)NC2CC(C)(C)Cc3c2cnn3-c2ccccc2)n[nH]1` (stereo unspecified): -26.5%. With `O=C1CC(=O)Nc2cc(S(=O)(=O)N3CCN(c4cccc(C(F)(F)F)c4)CC3)ccc2N1` the figure was -3.07%; with `Cc1nnc(SCC(=O)Nc2ncc3c(n2)CC(C)(C)CC3=O)s1`, -5.27%; with `CNS(=O)(=O)c1ccc2c(c1)[nH]c(=S)n2C`, 10%. With `CC(=O)N1CCN(C(=O)c2cccc(S(=O)(=O)Nc3ccc(C)cc3)c2)CC1` the figure was -16.4%; with `O=C(C1CCCO1)N(Cc1ccccc1)c1ccccc1` (stereo unspecified), -3.43%; with `Cc1nc2ccccc2c(C(=O)O)c1-c1ccccn1`, -21.4%. For `CN(C)c1ccc(NC(=S)N(CCc2ccccc2)C2CC(=O)N(c3c(Cl)cccc3Cl)C2=O)cc1` (stereo unspecified), the inhibition of corepressor binding was 0.55%. Regarding `CN(Cc1cn(Cc2ccc(C(F)(F)F)cc2)nn1)C1CN(Cc2cn(Cc3ccc(C(F)(F)F)cc3)nn2)S(=O)(=O)C1` (stereo unspecified), the inhibition of corepressor binding was 86% (active). `CC(C)OC(=O)c1ccc(NCc2cc(O)ccc2O)cc1Cl`: the inhibition of corepressor binding was -8.58%. Regarding `CCOC(=O)C1=NNC2(c3ccc(Cl)cc3)C(=O)N(c3cc(C)cc(C)c3)C(=O)C12` (stereo unspecified), the inhibition of corepressor binding is 3.14%.

As to `O=C(c1ccco1)N1CCN(CC(=O)N(C2CCCCC2)C2CCS(=O)(=O)C2)CC1` (stereo unspecified), the inhibition of corepressor binding was -15.5%. In the case of `Cc1cc(C)c(S(=O)(=O)NCC2CCC(C(=O)NCc3ccc4c(c3)OCO4)CC2)c(C)c1` (stereo unspecified), the inhibition of corepressor binding was -8.75%.

As for `CCC(=O)c1ccc(OCC(O)Cn2nc(C)c(C(C)=O)c2C)cc1` (stereo unspecified), the inhibition of corepressor binding was -7.85%. In the case of `Cc1ccc([N+](=O)[O-])cc1S(=O)(=O)N1CCCN(C)CC1`, the inhibition of corepressor binding was -11.3%. With `COCCNc1nc(-n2nc(C)cc2C)nc2sc3c(c12)CCCC3` the figure was 91.3% (active); with `Cc1c(C(=O)N(Cc2ccccc2)Cc2cccnc2)cnn1-c1ccc(F)cc1`, 0.5%. With `Cc1csc(OCC(=O)Nc2ccc(C)c(C)c2)n1` the figure was -16.6%. Take `Nc1nc(-c2sc3nc4c(cc3c2N)CCCC4)nc(N2CCOCC2)n1`: the inhibition of corepressor binding was -56.6%. With `CCCN(CC(=O)Nc1ccc(C(N)=O)cc1)CC(=O)Nc1ccccc1C`, the inhibition of corepressor binding was 12.9%. With `COc1ccc(NC(=O)/C(Cl)=C(/Cl)S(=O)Cc2ccc(C)cc2)cn1` (stereo unspecified) the figure was 84.1% (active); with `c1ccc(-c2nccc(-c3ccc(-n4cnc5ccccc54)cc3)n2)nc1`, 34.3%; with `CC(=O)Nc1ccc(S(=O)(=O)NNC(=O)CCc2ccccc2)cc1`, -9.18%. For the compound `CCCc1cc(=O)n2[nH]c(C)c(-c3ccc(Cl)cc3)c2n1`, the inhibition of corepressor binding was 43.4%.

In the case of `COc1ccc(-c2ccc(C(=O)NC(C)C)c3occc23)c(C)c1`, the inhibition of corepressor binding was 15.3%.

Consider `Cc1ccc(S(=O)(=O)N2CCC3(CC2)OCCO3)c(C)c1`, for which the inhibition of corepressor binding is -34.4%. As to `Cc1nc(-c2ccc(F)cc2)c(CC(=O)N2CCN(S(=O)(=O)c3ccc(F)cc3)CC2)s1`, the inhibition of corepressor binding is -1.49%.

Turning to `CCN(C(=O)CSc1nnnn1-c1ccc(OC)cc1)C1CCS(=O)(=O)C1` (stereo unspecified), the inhibition of corepressor binding is -16.1%. For `C=CCn1c(C23CC4CC(CC(C4)C2)C3)n[nH]c1=S`, the inhibition of corepressor binding was -1.8%.

`CCCCC(NS(=O)(=O)c1ccc(C)cc1)C(=O)Oc1ccc2c3c(c(=O)oc2c1)CCC3` (stereo unspecified): the inhibition of corepressor binding is -22.6%.

For the compound `Cc1ccc(NC(=O)C(C)Sc2nnc(C3CC3)n2C2CC2)cc1S(=O)(=O)N1CCOCC1` (stereo unspecified), the inhibition of corepressor binding was 13%. With `COc1cc(OC)cc(C2=Cc3ccccc3C(CC(=O)c3ccco3)N2c2ccc(-c3cnc(OC)nc3)cc2)c1` (stereo unspecified) the figure was -30.9%; with `C/C(=N/NC(=S)Nc1ccccc1)c1ccc2c(c1)OCO2`, -32%.

The values are drawn from PubChem BioAssay AID602229 (The Scripps Research Institute Molecular Screening Center, 2012).
